KCNH2 3.1 inh – blocks the human KCNH2 3.1 channel isoform; 340,000 compounds, 0.95% hits; activity change, % (tested at about 1.8 µM); U2OS KCNH2 3.1, thallium flux FluxOr; active compounds read low;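 active = maximum activity change below -70%; inconclusive = maximum activity change from -70% to -50%; inactive = maximum activity change above -50%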;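 note: thallium influx rate constant from kinetic fluorescence after stimulation buffer; % is set by controls: 0 for no effect and ±100 for the full control effect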
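FluxOr-based Tl+ influx in U2OS cells transduced with KCNH2 3.1 virus; rate constants normalized to DMSO controls.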
KCNH2 WT inh – KCNH2 (human, wildtype) channel inhibition | Q12809 | U2OS, BacMam KCNH2, thallium flux FluxOr; active compounds read low | activity change, % at 1.84 µM | 340,000 compounds, 0.37% hits;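 active = maximum activity change below -70%; inconclusive = maximum activity change between -70% and -50%; inactive = maximum activity change above -50%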; note: % is set by controls: 0 for no effect and ±100 for the full control effect
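U2OS cells were transduced with wild-type KCNH2 virus (2.03 x 10^8 / mL) for 4 h at room temperature, then cultured overnight at 37 C. Thallium flux was read with FluxOr dye. Rate constants were normalized to DMSO controls.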
EPAC2 agonist – agonists of human EPAC2 (RAPGEF4); Potency, µM (top dose mostly 154 µM), for inactives: at the highest dose activation, most hits filed as activators; 360,000 compounds, 0.079% hits; EPAC2 activation, biochemical qHTS; response scale: 100% = 6.5 mM cAMP response; note: potency is the fitted concentration of half-maximal effect; nearly all actives have a fitted effect of over 50% in size
Target sequence (Q8WZA2 whole entry, looked up): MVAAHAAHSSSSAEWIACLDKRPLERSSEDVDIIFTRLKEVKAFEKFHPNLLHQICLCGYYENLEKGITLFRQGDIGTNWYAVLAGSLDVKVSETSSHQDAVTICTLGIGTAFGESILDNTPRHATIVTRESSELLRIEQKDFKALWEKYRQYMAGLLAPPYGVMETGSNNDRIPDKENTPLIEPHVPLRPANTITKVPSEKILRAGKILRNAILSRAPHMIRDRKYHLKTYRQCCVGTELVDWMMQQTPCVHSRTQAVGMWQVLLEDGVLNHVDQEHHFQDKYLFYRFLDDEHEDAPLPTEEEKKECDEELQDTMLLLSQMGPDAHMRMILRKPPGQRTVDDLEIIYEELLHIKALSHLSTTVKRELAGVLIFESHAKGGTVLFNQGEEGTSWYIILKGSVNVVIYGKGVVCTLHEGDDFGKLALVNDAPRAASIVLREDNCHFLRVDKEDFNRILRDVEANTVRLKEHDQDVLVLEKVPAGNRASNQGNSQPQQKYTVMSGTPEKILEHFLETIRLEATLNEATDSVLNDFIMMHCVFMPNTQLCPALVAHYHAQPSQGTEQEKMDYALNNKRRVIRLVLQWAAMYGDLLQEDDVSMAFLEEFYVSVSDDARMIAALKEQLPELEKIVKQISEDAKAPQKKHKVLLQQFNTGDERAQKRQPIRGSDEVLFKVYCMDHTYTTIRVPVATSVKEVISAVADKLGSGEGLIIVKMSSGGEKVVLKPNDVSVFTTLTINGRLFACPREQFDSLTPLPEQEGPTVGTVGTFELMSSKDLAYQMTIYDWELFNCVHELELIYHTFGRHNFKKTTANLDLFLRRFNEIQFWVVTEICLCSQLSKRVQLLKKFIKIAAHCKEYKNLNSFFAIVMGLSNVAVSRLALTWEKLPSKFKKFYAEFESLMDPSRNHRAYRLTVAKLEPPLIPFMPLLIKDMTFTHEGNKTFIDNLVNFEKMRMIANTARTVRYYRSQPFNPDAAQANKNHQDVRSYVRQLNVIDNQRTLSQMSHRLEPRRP
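Guanine nucleotide exchange by EPAC2 is measured as reduced fluorescence of BODIPY-GDP once it is released from 250 nM Rap1B. Plates are read kinetically for 30 min at room temperature; results are scaled to 6.5 mM cAMP.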
EPAC1 ag – agonists of human EPAC1 | O95398 | EPAC1 agonist qHTS, biochemical assay; response scale: 100% = response to 6.5 mM cAMP | Potency, µM (doses to about 154 µM), for inactives: at the highest dose activation, hits mostly activators | 360,000 compounds, 0.073% hits; note: potency is the fitted concentration of half-maximal effect; nearly all actives have a fitted effect of over 60% in size
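Compounds were pinned as a concentration titration into mixtures of EPAC1 (100 nM), BODIPY-GDP-loaded Rap1B (250 nM) and GDP (50 uM). After 5 min at room temperature, fluorescence was followed for 30 min; activity was scaled to 6.5 mM cAMP.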
EPAC2 antag – antagonists of human EPAC2; EPAC2 GEF exchange of Rap1B-BODIPY-GDP, fluorescence; Potency, µM (doses to about 114 µM), inactives show top-dose activity, negative = inhibition, most hits filed as inhibitors; 360,000 compounds, 0.18% hits; AID 720708; note: potency is the fitted concentration of half-maximal effect; % is set by controls: 0 for no effect and ±100 for the full control effect; nearly all actives have a fitted effect of over 45% in size
EPAC1 antagonist – EPAC1 (human) antagonism. O95398. EPAC1 GEF assay, Rap1b-BODIPY-GDP exchange fluorescence. Potency, µM (titrated, usually from 115 µM), for the others: at the highest dose activity change, negative = inhibition, most hits filed as inhibitors. 360,000 compounds, 0.14% hits. AID 720709;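 note: potency is the fitted concentration of half-maximal effect; plate controls were vehicle for no effect and positive control for full effect; nearly all actives have a fitted effect of over 50% in size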
* = called active by the depositor; ? = inconclusive; nt = not tested or not shown; [ ] = dose if it differs, or a comment. In the library only some 1.4% were active in any assay of this set; here they are far more common. Unless noted, calls come from the whole dose curve; as a rule, active = well fitted curve in the direction sought with a large enough effect; inconclusive = small, poorly fitted or top-dose-only effect, or another doubt; inactive = no such curve, though single readings can be large; an effect the other way counts as inactive or inconclusive.

SMILES	KCNH2 3.1 inh	KCNH2 WT inh	EPAC2 agonist	EPAC1 ag	EPAC2 antag	EPAC1 antagonist
COc1cc(/C=C2\SC(=S)N(NS(=O)(=O)c3ccc(C)cc3)C2=O)cc(OC)c1OC	-9.7	-9.3	-3.5%	-0.9%	50.1µM*	79.4µM*
CC(C)(C)NS(=O)(=O)c1ccc(OCC(=O)NCC2CCCO2)cc1 (stereo not given)	-4.6	28.0	5.0%	12.9%	3.2%	-7.9%
Cc1cc(C)c(-c2csc(NC(=O)/C=C/c3cccs3)n2)c(C)c1	-77.5*	-4.3	3.8%	19.0%	-10.1%	-3.8%
CCOC(=O)C1C(=O)N(O)CC1c1cccc(Oc2ccccc2)c1 (stereo not given)	-74.7*	-1.9	-3.4%	-5.1%	0.6%	3.5%
O=C(O)C(Cc1ccccc1)N1C(=O)/C(=C/C=C/c2ccco2)SC1=S (stereo not given)	0.8	-2.0	-0.3%	13.8%	-27.2%	89.1µM*
O=S(=O)(c1ccc(Br)cc1)N1CCN(c2ccc3nnc(-c4ccccc4)n3n2)CC1	-90.9*	-14.2	1.0%	8.7%	5.5%	-1.2%
COc1ccc2oc(=O)cc(CN3CCN(Cc4ccccc4)CC3)c2c1	-17.3	36.1	8.6%	9.3%	-7.3%	6.6%
O=C(Nc1ccc(CN2CCOCC2)cc1)c1ccc(-c2cc(Cl)ccc2Cl)o1	-75.8*	7.5	-0.1%	6.6%	-3.5%	5.5%
CCOC(=O)[C@]12CCC=C1N(Cc1ccccc1)C(=O)[C@H](CC(=O)NCc1cccc(C(F)(F)F)c1)C2	nt	nt	-3.5%	-4.6%	-20.7%	-3.4%
COc1ccc(S(=O)(=O)NCc2ccc(C(=O)NCCN(C)Cc3ccccc3)cc2)cc1	nt	nt	0.7%	13.0%	5.5%	-14.0%
Cc1ccc(C(C)NC(=O)c2cccs2)cc1 (stereo not given)	0.6	0.6	-3.0%	4.5%	4.4%	19.0%
COc1ccc(N2CCN(c3ccnc4cc(Cl)ccc34)CC2)cc1	-80.6*	6.9	8.7%	12.9%	-7.4%	9.6%
Cn1cnnc1Sc1ccc(/C=C(\CCC(=O)O)c2nc3ccccc3s2)cc1[N+](=O)[O-]	5.3	-16.4	6.0%	-8.0%	1.9%	9.1%
C=CCNC(=O)/C(=C\c1ccc(OC)cc1)NC(=O)c1ccc([N+](=O)[O-])cc1	-36.5	8.9	5.5%	7.1%	19.0%	12.7%
Cc1nnc(SCc2nnc(-c3cccs3)o2)n1Cc1ccccc1	-2.1	-17.9	0.8%	-5.0%	-4.6%	-5.8%
CCN(CC)CC(O)CN(c1ccccc1)S(=O)(=O)c1ccc2ccccc2c1 (stereo not given)	-105.7*	-89.4*	5.9%	0.4%	2.9%	-9.9%
C=CCOC(=O)C(C#N)c1nc2ccccc2nc1N1CCN(Cc2ccccc2)CC1 (stereo not given)	-87.0*	?	-5.1%	16.7%	5.3%	-10.5%
COC(=O)CC(c1ccc(OC)c(OC)c1)c1ccc(OC)c(OC)c1	-5.2	-211.9*	1.6%	-1.8%	-18.1%	-0.8%
Nc1nc2ccccc2n1CCOc1ccccc1Cl	-10.2	13.8	-14.6%	-5.4%	0.1%[57.1 µM]	6.8%
OCC[C@H]1C[C@@H](O)[C@H](O)[C@]2(OCc3ccccc32)O1	-89.2*	-2.6	8.5%	3.5%	-1.4%	-3.2%
Cc1c(C(=O)NCCSCc2ccccc2)cccc1[N+](=O)[O-]	-76.8*	4.2	3.2%	-3.2%	-14.9%	-7.2%
O=C(CC1CCCCC1)NCc1ccccc1Cl	3.4	10.6	2.6%	-9.9%	6.2%	4.9%
C=CCc1cc(C)ccc1OCC(O)CN1CCN(c2ccccc2)CC1 (stereo not given)	-20.8	31.7	9.7%	11.0%	-16.1%	-2.8%
CC(C)C(=O)Nc1nnc(SCC(=O)NCC2CCCO2)s1 (stereo not given)	-84.9*	-5.9	4.3%	3.7%	3.0%	-7.0%
Cc1cccc(C)c1-n1nnnc1C(c1ccnc2ccccc12)N1CCN(c2ccccc2F)CC1 (stereo not given)	nt	nt	9.4%	-2.7%	2.9%	9.9%
SMILES	KCNH2 3.1 inh	KCNH2 WT inh	EPAC2 agonist	EPAC1 ag	EPAC2 antag	EPAC1 antagonist
COCCNC(=O)C(c1ccc(Cl)cc1)N(C(=O)Cn1nnc2ccccc21)c1cccnc1 (stereo not given)	-10.1	-6.2	?	0.7%	4.3%	24.1%
Cc1ccc(N=Cc2sc(O)c3ccccc23)cc1	-4.0	-9.4	-0.4%	8.1%	40.7%	11.8%
O=C(Cn1c(NCCO)nc2ccccc21)c1ccc([N+](=O)[O-])cc1	-13.3	29.2	4.5%	2.7%	5.8%	-7.1%
O=C(CN1CCN(C/C=C/c2ccccc2)CC1)NCc1ccccc1	-91.1*	nt	5.4%	2.2%	4.1%[57.1 µM]	-4.8%
CC(=O)Nc1ccc(Sc2ncccc2C(=O)Nc2ccc(OC(F)(F)F)cc2)cn1	-86.2*	0.9	-5.9%	-20.5%	15.1%	-6.3%
C[C@H](CO)N1C[C@H](C)[C@@H](CN(C)Cc2ccccc2)Oc2c(NC(=O)c3ccncc3)cccc2C1=O	6.1	10.4	6.2%	-1.1%	1.4%	-7.4%
CCN(CC)c1ccc(CNc2nc3ccccc3n2CCN2CCOCC2)cc1	-77.2*	22.6	6.2%	3.2%	1.6%	-23.9%
CC(C(=O)Nc1ccccc1-c1ccccc1)N1CCN(C(=O)c2ccccc2)CC1 (stereo not given)	12.4	23.1	-5.8%	-3.9%	?	9.5%
CCOC(=O)C1(CC2CC2)CCN(Cc2ccc(OC)cc2F)CC1	-107.5*	16.8	3.2%	-0.6%	-10.4%	18.5%
COc1ccc(S(=O)(=O)N2CCOCC2)cc1NC(=O)c1ccc(=O)[nH]c1	-7.8	0.4	2.0%	5.0%	4.0%	-0.4%
O=C(c1ccccc1Cl)N(Cc1ccc(Br)cc1)N1C(=O)CCCC1=O	-0.4	5.3	12.1%	-5.8%	-1.9%	11.8%
COc1ccc(S(=O)(=O)NCC(=O)N(CC(=O)NCC2CCCO2)Cc2ccccc2)cc1 (stereo not given)	-2.7	-10.5	6.5%	-5.1%	15.1%	4.0%
O=C1CC(Cc2ccccc2)C(=O)N1CCc1ccc2c(c1)OCO2 (stereo not given)	13.4	-7.7	-19.4%	7.2%	11.2µM*	11.5%
CCN(CC(=O)Nc1ccccc1C(F)(F)F)C(=O)CCOc1ccccc1C	-37.9	-3.0	10.5%	44.7µM*	1.0%	-15.0%
CC(/C=C1\SC(=S)N(NS(=O)(=O)c2ccc(C)cc2)C1=O)=C\c1ccccc1	8.4	-0.6	-0.7%	3.5%	35.5µM*	39.8µM*
Oc1ccc(C[C@H]2CNC(=S)N2CC2CCCN2C[C@H](Cc2ccccc2)N2C[C@H](Cc3ccc(O)cc3)N(CC3CCCCC3)C2=S)cc1 (stereo not given in full)	nt	nt	2.5%	-10.6%	-4.1%	-6.0%
CCOC(=O)c1sc(NC(=O)CN2CC(C)OC(C)C2)nc1C (stereo not given)	1.9	11.2	1.3%	-1.2%	-0.1%	5.6%
O=C(c1ccc([N+](=O)[O-])cc1)N(Cc1ccc(Br)cc1)N1C(=O)CCCC1=O	?	-83.7*	-3.2%	-5.3%	6.6%	-0.5%
CCCn1c(N2CCN(C(=O)Nc3ccccc3)CC2)nc2ccccc21	-104.7*	10.2	3.7%	-13.0%	7.6%	-0.4%

Bioassay records as filed in PubChem BioAssay.
